A340 absorber: absorbance at 340 nm | compound absorbance at 340 nm, fold over control | fold change at 10 µM | 65,000 tested, under 10 active | AID 708;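 active = at 10 µM dose, initial 340 nm absorbance at least 2 fold that of control wells; inactive = change under 2 fold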;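 note: initial absorbance extrapolated from kinetic A340 decline of NADH oxidation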
M1 agonist: agonists of M1 muscarinic receptor | AID 626 | B-score at 10 µM | CHO-M1 cells, Fluo-4 calcium fluorescence, agonist mode; hits give high values | actives 3% (n = 64,000);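 active = fluorescence rise, raw or as B-score row- and column-corrected plate score, outside the 99.7% band of its plate's samples, either direction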
Htt clearance: mutant huntingtin protein clearance; HeLa Exon1htt(103Q)mCFP, aggregate imaging; zero = plate's median compound well; inhibition, % at 1.5 µM; actives 0.42% (n = 47,000);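 active = inhibition of aggregate fluorescence above about 70%, also judged a hit by eye on the cell image, limit read from the data, passing the limit was not always enough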;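 note: cells exposed to compound for three days before fixation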
NADH coupling: inhibitors of enzymes used to reach an NAD/NADH endpoint. coupled PK/LDH NADH assays, four targets. IC50, µM (series often up to 10 µM). actives 0.02% (n = 65,000). AID 774;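 active = single-dose screening hits from any of four coupled enzyme assays that gave an IC50 when retested across doses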;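 note: the DPM-DC format reads NADH fluorescence rather than 340 nm absorbance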
M1 antagonist: blocks the rat M1 muscarinic receptor response to acetylcholine | P08482 | CHO-M1 cells, Fluo-4 calcium, ACh EC80 antagonist mode; hits give low values | B-score at 10 µM | actives 3.4% (n = 64,000);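 active = calcium fluorescence response, raw or row-and-column corrected B-score, differing from the plate sample mean either way at a set confidence level, mostly lower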
Target sequence (P08482 whole entry, looked up): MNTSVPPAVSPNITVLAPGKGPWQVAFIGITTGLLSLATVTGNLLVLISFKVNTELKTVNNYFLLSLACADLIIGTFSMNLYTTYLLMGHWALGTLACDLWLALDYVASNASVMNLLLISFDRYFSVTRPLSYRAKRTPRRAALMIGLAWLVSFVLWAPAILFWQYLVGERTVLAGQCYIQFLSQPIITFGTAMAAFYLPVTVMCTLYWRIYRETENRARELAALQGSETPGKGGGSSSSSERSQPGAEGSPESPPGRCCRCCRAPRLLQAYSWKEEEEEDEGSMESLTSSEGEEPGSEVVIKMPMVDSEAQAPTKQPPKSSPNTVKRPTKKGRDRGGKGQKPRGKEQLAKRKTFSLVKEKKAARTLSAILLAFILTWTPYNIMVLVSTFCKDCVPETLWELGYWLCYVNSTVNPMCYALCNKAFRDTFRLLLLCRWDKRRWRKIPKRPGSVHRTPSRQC
Autofluor 339: intrinsic fluorescence of library compounds, ex339/em460 – biochemical, MLSMR library, data from DPM-DC assay, artefact control, profiling panel; actives 5.5% (n = 65,000); compound autofluorescence, ex339/em460 nm, NADH buffer; hits give high values; 1 = no-compound wells, NADH background; fluorescence fold increase at 10 µM;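 active = at 10 µM, mean starting fluorescence two-fold or more over control wells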;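 note: signal is the first read of a kinetic run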
A number is an active result. A selection: hits, their analogues and other compounds. The true share with any hit is near 9.3%.

What do the screens show for `Cc1sc2ncnc(OCC(=O)N3CCN(S(=O)(=O)c4ccc(Cl)cc4)CC3)c2c1C`?
A340 absorber: inactive; M1 agonist: inactive; NADH coupling: inactive; M1 antagonist: inactive; Autofluor 339: inactive

What do the screens show for `CN(C)CCNC(=O)c1cc2ccccc2oc1=O`?
A340 absorber: inactive; M1 agonist: inactive; Htt clearance: 73.6; NADH coupling: inactive; M1 antagonist: inactive; Autofluor 339: inactive

Results for Cc1ccc(S(=O)(=O)c2cc3c(=O)n4ccccc4nc3n(CC3CCCO3)c2=N)cc1C (configuration not stated) ?
A340 absorber: inactive; M1 agonist: inactive; NADH coupling: inactive; M1 antagonist: inactive; Autofluor 339: 2.21

Results for Cc1nc(C)n(C(C)CC(=O)O)n1 (configuration not stated) ?
A340 absorber: inactive; M1 agonist: inactive; NADH coupling: inactive; M1 antagonist: inactive; Autofluor 339: inactive

Results for CCOC(=O)CSc1ccc(-c2nc3cc(C)c(C)cc3[nH]2)cn1 ?
Htt clearance: inactive

What do the screens show for `Cn1c(=O)c2c(nc(N3CCN(c4ccccc4)CC3)n2CCCc2ccccc2)n(C)c1=O`?
A340 absorber: inactive; M1 agonist: inactive; Htt clearance: inactive; NADH coupling: inactive; M1 antagonist: inactive; Autofluor 339: inactive

How did CCOC(=O)Cc1c(C)c2ccc(N(CC)CC)cc2oc1=O do in these assays?
A340 absorber: inactive; M1 agonist: inactive; Htt clearance: inactive; NADH coupling: inactive; M1 antagonist: inactive; Autofluor 339: 4.37

What do the screens show for `N#CCSc1nc2ccccc2c(=O)n1CCC(=O)NCCc1ccccc1`?
A340 absorber: inactive; M1 agonist: inactive; NADH coupling: inactive; M1 antagonist: inactive; Autofluor 339: inactive

How did COC(=O)c1[nH]c2ccc(C)cc2c1NC(=O)CN1CCN(C(=O)c2ccccc2)CC1 do in these assays?
A340 absorber: inactive; M1 agonist: inactive; Htt clearance: inactive; NADH coupling: inactive; M1 antagonist: inactive; Autofluor 339: 2.85

Results for COc1ccc(C(=O)NC(C)c2nnc(SCC(=O)Nc3nc4ccccc4s3)n2C)cc1 (configuration not stated) ?
A340 absorber: inactive; M1 agonist: inactive; NADH coupling: inactive; M1 antagonist: inactive; Autofluor 339: inactive

Results for CN1/C(=C/C2CC(=O)N(c3ccc([N+](=O)[O-])cc3)C2=O)C(C)(C)c2ccccc21 (configuration not stated) ?
Htt clearance: inactive

Results for COc1cc(CCN2C(=O)c3cccc4cccc(c34)C2=O)c(S(=O)(=O)NCCCO)cc1OC ?
Htt clearance: inactive

What do the screens show for `Cc1cc2n(n1)C(c1ccc(O)cc1)Nc1ccccc1-2` (configuration not stated)?
A340 absorber: inactive; M1 agonist: inactive; Htt clearance: inactive; NADH coupling: inactive; M1 antagonist: inactive; Autofluor 339: 2.92

Results for COc1ccc(NC2=NC3(CCCCC3)N=C(N)N2)cc1 ?
A340 absorber: inactive; M1 agonist: inactive; NADH coupling: inactive; M1 antagonist: inactive; Autofluor 339: inactive

Results for NS(=O)(=O)c1ccc(NC(=O)CSc2nnc(-c3cnccn3)n2-c2ccccc2)cc1 ?
A340 absorber: inactive; M1 agonist: inactive; Htt clearance: inactive; NADH coupling: inactive; M1 antagonist: inactive; Autofluor 339: inactive

What do the screens show for `CCC(=O)Nc1c(C#N)c2nc3ccccc3nc2n1-c1ccccc1C`?
A340 absorber: inactive; M1 agonist: inactive; NADH coupling: inactive; M1 antagonist: inactive; Autofluor 339: 3.09

Results for COc1nc(-c2ccc(C)cc2)ccc1-c1noc(-c2cccnc2)n1 ?
A340 absorber: inactive; M1 agonist: inactive; NADH coupling: inactive; M1 antagonist: inactive; Autofluor 339: 3.5

Results for CCCN1CCN(C(c2cc3cc4c(cc3[nH]c2=O)OCO4)c2nnnn2C(C)(C)C)CC1 (configuration not stated) ?
A340 absorber: inactive; M1 agonist: inactive; Htt clearance: inactive; NADH coupling: inactive; M1 antagonist: inactive; Autofluor 339: 3.9

What do the screens show for `COc1ccc(-c2cnn(-c3ccccc3)c2N)cc1OC`?
A340 absorber: inactive; M1 agonist: inactive; NADH coupling: inactive; M1 antagonist: inactive; Autofluor 339: inactive

Results for O=C(Nc1ccccc1C(=O)OCc1nnc(-c2ccccc2)o1)c1ccco1 ?
A340 absorber: inactive; M1 agonist: inactive; NADH coupling: inactive; M1 antagonist: inactive; Autofluor 339: inactive

How did CCOC(=O)CCc1c(C)c2ccc(O)cc2oc1=O do in these assays?
A340 absorber: inactive; M1 agonist: inactive; Htt clearance: inactive; NADH coupling: inactive; M1 antagonist: inactive; Autofluor 339: 3.69

How did Cc1cc(N2CCCC2)n2nc(C)nc2n1 do in these assays?
A340 absorber: inactive; M1 agonist: inactive; NADH coupling: inactive; M1 antagonist: inactive; Autofluor 339: inactive

Results for COCCn1nnnc1CN(Cc1cc2cc(OC)c(OC)cc2[nH]c1=O)C1CCCC1 ?
A340 absorber: inactive; M1 agonist: inactive; Htt clearance: inactive; NADH coupling: inactive; M1 antagonist: inactive; Autofluor 339: 2.7

How did Nc1ccc2[nH]ncc2c1 do in these assays?
A340 absorber: inactive; M1 agonist: inactive; NADH coupling: inactive; M1 antagonist: inactive; Autofluor 339: 2.29

How did CCCCc1nc2ccccc2n2cc3c(=O)n(C)c(=O)n(C)c3c12 do in these assays?
A340 absorber: inactive; M1 agonist: inactive; Htt clearance: inconclusive; NADH coupling: inactive; M1 antagonist: inactive; Autofluor 339: inactive

How did CC1CC=C2C(C#N)=C(N)C(C#N)(C#N)C(c3cccs3)C2C1 (configuration not stated) do in these assays?
A340 absorber: inactive; M1 agonist: 12; NADH coupling: inactive; M1 antagonist: inactive; Autofluor 339: inactive

How did COCc1nnc(NC(=O)c2ccc(NC(C)=O)cc2)s1 do in these assays?
A340 absorber: inactive; M1 agonist: inactive; Htt clearance: 84.2; NADH coupling: inactive; M1 antagonist: inactive; Autofluor 339: inactive

What do the screens show for `Cc1onc(-c2ccccc2)c1C(=O)Nc1ccc2c(c1)OCCO2`?
A340 absorber: inactive; M1 agonist: inactive; NADH coupling: inactive; M1 antagonist: inactive; Autofluor 339: inactive

What do the screens show for `COc1ccc2c(c1)CCc1c(C(=O)Nc3ccc(OC)c(OC)c3)noc1-2`?
A340 absorber: inactive; NADH coupling: inactive; Autofluor 339: 2.17

Results for COc1ccc(OC)c(S(=O)(=O)Nc2ccc(O)c(Sc3ncn[nH]3)c2)c1 ?
A340 absorber: inactive; M1 agonist: inactive; Htt clearance: 86.2; NADH coupling: inactive; M1 antagonist: inactive; Autofluor 339: inactive

Results for CCOc1ccc(CNC(=O)CCn2c(=O)oc3ccccc32)cc1OC ?
A340 absorber: inactive; M1 agonist: inactive; Htt clearance: inactive; NADH coupling: inactive; M1 antagonist: inactive; Autofluor 339: inactive

How did COc1cc(NC(=O)c2ccco2)c(OC)cc1NC(=O)CCC(=O)Nc1cc(C)ccc1C do in these assays?
A340 absorber: inactive; M1 agonist: inactive; Htt clearance: inactive; NADH coupling: inactive; M1 antagonist: inactive; Autofluor 339: 2.7

How did N=c1c(C(=O)NCc2ccccc2)cc2c(=O)n3ccccc3nc2n1CCCN1CCOCC1 do in these assays?
A340 absorber: inactive; M1 agonist: inactive; NADH coupling: inactive; M1 antagonist: inactive; Autofluor 339: 3.73

What do the screens show for `CCOC(=O)N1CCN(CC(=O)Nc2c(C(=O)OC)[nH]c3cc(C)ccc23)CC1`?
Htt clearance: inactive

How did CCCCNC(=O)c1c(N)n(/N=C/c2ccccn2)c2nc3ccccc3nc12 do in these assays?
M1 agonist: inactive; Htt clearance: inactive; M1 antagonist: inactive
